{"source": "the supplement of paper PMC8728848", "binders": {"B1": {"name": "PfulAvr4 2 (Pseudocercospora fuligena) (protein)", "chain": "HHHHHHDYKDDDDKAKPIKPFACPPKDFTTTKCQGPVDCLYANPLSCLGYIQCVCDDDACSTATPYAKSCPTGLAWVEKLKRCDGIKKSACPKKMYEGS"}}, "assay_in_all_cases": "glycan array binding signal (z-score within array); higher = stronger binding", "conditions_in_all_cases": "glycan notation: IUPAC condensed, linker removed", "key": {"[1]": {"biological_target": "Fuc(a1-2)Gal(b1-3)GalNAc(b1-3)Gal(a1-4)Gal(b1-4)Glc", "how_it_was_run": "(§1)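 The binding signal is a Z-score computed within each array. Data were drawn from 3228 arrays in the Consortium for Functional Glycomics database, restricted to those with a known protein sequence. Scores were averaged over arrays of the same protein sequence at different concentrations or buffers, and over linkers, and negative values can be taken as non-binding.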"}, "[2]": {"biological_target": "Fuc(a1-2)Gal(b1-4)GlcNAc(b1-2)Man(a1-3)[Fuc(a1-2)Gal(b1-4)GlcNAc(b1-2)Man(a1-6)]Man(b1-4)GlcNAc(b1-4)[Fuc(a1-6)]GlcNAc", "how_it_was_run": "as §1"}, "[3]": {"biological_target": "Fuc(a1-2)Gal(b1-4)[Fuc(a1-3)]GlcNAc(b1-2)[Fuc(a1-2)Gal(b1-4)[Fuc(a1-3)]GlcNAc(b1-4)]Man(a1-3)[Fuc(a1-2)Gal(b1-4)[Fuc(a1-3)]GlcNAc(b1-2)Man(a1-6)]Man(b1-4)GlcNAc(b1-4)GlcNAc", "how_it_was_run": "as §1"}, "[4]": {"biological_target": "Fuc(a1-2)Gal(b1-4)[Fuc(a1-3)]GlcNAc(b1-3)Gal(b1-4)[Fuc(a1-3)]GlcNAc", "how_it_was_run": "as §1"}, "Fuc(a1-2)Gal6S(b1-4)Glc": {"biological_target": "Fuc(a1-2)Gal6S(b1-4)Glc", "how_it_was_run": "as §1"}, "[5]": {"biological_target": "Fuc(a1-2)[Gal(a1-3)]Gal(b1-4)GlcNAc(b1-6)GalNAc", "how_it_was_run": "as §1"}, "[6]": {"biological_target": "Fuc(a1-2)[GalNAc(a1-3)]Gal(b1-3)GalNAc(a1-3)[Fuc(a1-2)]Gal(b1-4)GlcNAc", "how_it_was_run": "as §1"}, "[7]": {"biological_target": "Gal(a1-4)Gal(b1-4)GlcNAc(b1-2)Man(a1-3)[Gal(a1-4)Gal(b1-4)GlcNAc(b1-2)Man(a1-6)]Man(b1-4)GlcNAc(b1-4)GlcNAc", "how_it_was_run": "as §1"}, "Gal(b1-3)GlcNAc(b1-2)Man": {"biological_target": "Gal(b1-3)GlcNAc(b1-2)Man", "how_it_was_run": "as §1"}, "[8]": {"biological_target": "Gal(b1-3)GlcNAc(b1-2)Man(a1-3)[GlcNAc(b1-4)][Gal(b1-3)GlcNAc(b1-2)Man(a1-6)]Man(b1-4)GlcNAc(b1-4)GlcNAc", "how_it_was_run": "as §1"}, "[9]": {"biological_target": "Gal(b1-3)GlcNAc(b1-2)[Gal(b1-3)GlcNAc(b1-6)]Man(a1-6)[Gal(b1-3)GlcNAc(b1-2)Man(a1-3)]Man(b1-4)GlcNAc(b1-4)GlcNAc", "how_it_was_run": "as §1"}, "[10]": {"biological_target": "Gal(b1-3)GlcNAc(b1-3)Gal(b1-4)Glc", "how_it_was_run": "as §1"}, "[11]": {"biological_target": "Gal(b1-3)GlcNAc(b1-3)Gal(b1-4)GlcNAc", "how_it_was_run": "as §1"}, "[12]": {"biological_target": "Gal(b1-3)[Fuc(a1-4)]GlcNAc", "how_it_was_run": "as §1"}, "[13]": {"biological_target": "Gal(b1-4)GlcNAc(b1-2)Man(a1-3)[GlcNAc(b1-2)Man(a1-6)]Man(b1-4)GlcNAc(b1-4)GlcNAc", "how_it_was_run": "as §1"}, "[14]": {"biological_target": "Gal(b1-4)GlcNAc(b1-2)Man(a1-3)[GlcNAc(b1-4)][Gal(b1-4)GlcNAc(b1-2)Man(a1-6)]Man(b1-4)GlcNAc(b1-4)GlcNAc", "how_it_was_run": "as §1"}, "[15]": {"biological_target": "Gal(b1-4)GlcNAc(b1-2)Man(a1-3)[Man(a1-6)]Man(b1-4)GlcNAc(b1-4)GlcNAc", "how_it_was_run": "as §1"}, "[16]": {"biological_target": "Gal(b1-4)GlcNAc(b1-2)[Gal(b1-4)GlcNAc(b1-4)]Man(a1-3)[Gal(b1-4)GlcNAc(b1-2)[Gal(b1-4)GlcNAc(b1-6)]Man(a1-6)]Man(b1-4)GlcNAc(b1-4)GlcNAc", "how_it_was_run": "as §1"}, "[17]": {"biological_target": "Gal(b1-4)GlcNAc(b1-3)Gal(b1-4)GlcNAc(b1-2)[Gal(b1-4)GlcNAc(b1-3)Gal(b1-4)GlcNAc(b1-6)]Man(a1-6)[Gal(b1-4)GlcNAc(b1-3)Gal(b1-4)GlcNAc(b1-2)Man(a1-3)]Man(b1-4)GlcNAc(b1-4)GlcNAc", "how_it_was_run": "as §1"}, "[18]": {"biological_target": "Gal(b1-4)GlcNAc(b1-3)Gal(b1-4)GlcNAc(b1-3)Gal(b1-4)GlcNAc(b1-3)Gal(b1-4)GlcNAc(b1-2)Man(a1-3)[Gal(b1-4)GlcNAc(b1-3)Gal(b1-4)GlcNAc(b1-3)Gal(b1-4)GlcNAc(b1-3)Gal(b1-4)GlcNAc(b1-2)Man(a1-6)]Man(b1-4)GlcNAc(b1-4)[Fuc(a1-6)]GlcNAc", "how_it_was_run": "as §1"}, "[19]": {"biological_target": "Gal(b1-4)GlcNAc(b1-3)[GlcNAc(b1-6)]Gal(b1-4)GlcNAc", "how_it_was_run": "as §1"}, "Gal3S(b1-3)GlcNAc": {"biological_target": "Gal3S(b1-3)GlcNAc", "how_it_was_run": "as §1"}, "[20]": {"biological_target": "Gal3S(b1-4)[Fuc(a1-3)]Glc6S", "how_it_was_run": "as §1"}, "GalNAc6S(b1-4)GlcNAc": {"biological_target": "GalNAc6S(b1-4)GlcNAc", "how_it_was_run": "as §1"}, "[21]": {"biological_target": "GlcNAc(a1-4)Gal(b1-4)GlcNAc", "how_it_was_run": "as §1"}, "GlcNAc(b1-3)Man": {"biological_target": "GlcNAc(b1-3)Man", "how_it_was_run": "as §1"}, "[22]": {"biological_target": "GlcNAc6S(b1-3)Gal(b1-4)GlcNAc", "how_it_was_run": "as §1"}, "[23]": {"biological_target": "Man(a1-2)Man(a1-3)[Man(a1-2)Man(a1-6)]Man(a1-6)[Man(a1-2)Man(a1-2)Man(a1-3)]Man", "how_it_was_run": "as §1"}, "[24]": {"biological_target": "Neu5Ac(a2-3)Gal(b1-3)GalNAc", "how_it_was_run": "as §1"}, "[25]": {"biological_target": "Neu5Ac(a2-3)Gal(b1-3)GalNAc(b1-3)Gal(a1-4)Gal(b1-4)Glc", "how_it_was_run": "as §1"}, "[26]": {"biological_target": "Neu5Ac(a2-3)Gal(b1-3)GlcNAc(b1-2)Man(a1-3)[Neu5Ac(a2-3)Gal(b1-3)GlcNAc(b1-2)Man(a1-6)]Man(b1-4)GlcNAc(b1-4)GlcNAc", "how_it_was_run": "as §1"}, "[27]": {"biological_target": "Neu5Ac(a2-3)Gal(b1-3)GlcNAc(b1-3)GalNAc", "how_it_was_run": "as §1"}, "[28]": {"biological_target": "Neu5Ac(a2-3)Gal(b1-4)GlcNAc(b1-2)Man", "how_it_was_run": "as §1"}, "[29]": {"biological_target": "Neu5Ac(a2-3)Gal(b1-4)GlcNAc(b1-2)[Neu5Ac(a2-3)Gal(b1-4)GlcNAc(b1-4)]Man(a1-3)[GlcNAc(b1-4)][Neu5Ac(a2-3)Gal(b1-4)GlcNAc(b1-4)Man(a1-6)]Man(b1-4)GlcNAc(b1-4)GlcNAc", "how_it_was_run": "as §1"}, "[30]": {"biological_target": "Neu5Ac(a2-3)Gal(b1-4)GlcNAc(b1-3)Gal(b1-4)GlcNAc(b1-3)[Neu5Ac(a2-3)Gal(b1-4)GlcNAc(b1-3)Gal(b1-4)GlcNAc(b1-6)]GalNAc", "how_it_was_run": "as §1"}, "[31]": {"biological_target": "Neu5Ac(a2-3)Gal(b1-4)[Fuc(a1-3)]GlcNAc(b1-3)GalNAc", "how_it_was_run": "as §1"}, "[32]": {"biological_target": "Neu5Ac(a2-3)Gal6S(b1-4)GlcNAc", "how_it_was_run": "as §1"}, "[33]": {"biological_target": "Neu5Ac(a2-6)Gal(b1-4)GlcNAc(b1-2)Man(a1-3)Man(b1-4)GlcNAc(b1-4)GlcNAc", "how_it_was_run": "as §1"}, "[34]": {"biological_target": "Neu5Ac(a2-6)Gal(b1-4)GlcNAc(b1-3)Gal(b1-3)GlcNAc", "how_it_was_run": "as §1"}, "[35]": {"biological_target": "Neu5Ac(a2-6)GlcNAc(b1-4)GlcNAc(b1-4)GlcNAc", "how_it_was_run": "as §1"}, "[36]": {"biological_target": "Neu5Gc(a2-3)Gal(b1-4)GlcNAc", "how_it_was_run": "as §1"}}, "note": "The full list was thinned out, with the strongest signals kept by preference.", "data": [{"binder": "B1", "values": [{"measurement": "glycan array binding signal (z-score)", "setting": "[1]", "value": 0.285}, {"measurement": "glycan array binding signal (z-score)", "setting": "[2]", "value": 2.88}, {"measurement": "glycan array binding signal (z-score)", "setting": "[3]", "value": 4.77}, {"measurement": "glycan array binding signal (z-score)", "setting": "[4]", "value": -0.355}, {"measurement": "glycan array binding signal (z-score)", "setting": "Fuc(a1-2)Gal6S(b1-4)Glc", "value": -0.291}, {"measurement": "glycan array binding signal (z-score)", "setting": "[5]", "value": -0.178}, {"measurement": "glycan array binding signal (z-score)", "setting": "[6]", "value": 3.28}, {"measurement": "glycan array binding signal (z-score)", "setting": "[7]", "value": 1.43}, {"measurement": "glycan array binding signal (z-score)", "setting": "Gal(b1-3)GlcNAc(b1-2)Man", "value": -0.279}, {"measurement": "glycan array binding signal (z-score)", "setting": "[8]", "value": 8.86}, {"measurement": "glycan array binding signal (z-score)", "setting": "[9]", "value": -0.063}, {"measurement": "glycan array binding signal (z-score)", "setting": "[10]", "value": 0.144}, {"measurement": "glycan array binding signal (z-score)", "setting": "[11]", "value": -0.311}, {"measurement": "glycan array binding signal (z-score)", "setting": "[12]", "value": -0.218}, {"measurement": "glycan array binding signal (z-score)", "setting": "[13]", "value": -0.331}, {"measurement": "glycan array binding signal (z-score)", "setting": "[14]", "value": -0.216}, {"measurement": "glycan array binding signal (z-score)", "setting": "[15]", "value": 9.66}, {"measurement": "glycan array binding signal (z-score)", "setting": "[16]", "value": -0.113}, {"measurement": "glycan array binding signal (z-score)", "setting": "[17]", "value": 4.76}, {"measurement": "glycan array binding signal (z-score)", "setting": "[18]", "value": -0.233}, {"measurement": "glycan array binding signal (z-score)", "setting": "[19]", "value": 5.97}, {"measurement": "glycan array binding signal (z-score)", "setting": "Gal3S(b1-3)GlcNAc", "value": -0.314}, {"measurement": "glycan array binding signal (z-score)", "setting": "[20]", "value": -0.272}, {"measurement": "glycan array binding signal (z-score)", "setting": "GalNAc6S(b1-4)GlcNAc", "value": -0.276}, {"measurement": "glycan array binding signal (z-score)", "setting": "[21]", "value": -0.432}, {"measurement": "glycan array binding signal (z-score)", "setting": "GlcNAc(b1-3)Man", "value": 4.99}, {"measurement": "glycan array binding signal (z-score)", "setting": "[22]", "value": -0.273}, {"measurement": "glycan array binding signal (z-score)", "setting": "[23]", "value": -0.359}, {"measurement": "glycan array binding signal (z-score)", "setting": "[24]", "value": -0.292}, {"measurement": "glycan array binding signal (z-score)", "setting": "[25]", "value": -0.326}, {"measurement": "glycan array binding signal (z-score)", "setting": "[26]", "value": 7.16}, {"measurement": "glycan array binding signal (z-score)", "setting": "[27]", "value": -0.01}, {"measurement": "glycan array binding signal (z-score)", "setting": "[28]", "value": 5.08}, {"measurement": "glycan array binding signal (z-score)", "setting": "[29]", "value": -0.253}, {"measurement": "glycan array binding signal (z-score)", "setting": "[30]", "value": -0.158}, {"measurement": "glycan array binding signal (z-score)", "setting": "[31]", "value": 0.545}, {"measurement": "glycan array binding signal (z-score)", "setting": "[32]", "value": -0.482}, {"measurement": "glycan array binding signal (z-score)", "setting": "[33]", "value": -0.224}, {"measurement": "glycan array binding signal (z-score)", "setting": "[34]", "value": -0.344}, {"measurement": "glycan array binding signal (z-score)", "setting": "[35]", "value": 3.75}, {"measurement": "glycan array binding signal (z-score)", "setting": "[36]", "value": -0.214}]}]}
